Measured values published in PubChem BioAssay.
Records with an inconclusive call do not appear. Activity calls are given as the source filed them.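 Rule for the calls, unless noted: active = normalized viability below 100% at a tested concentration; inactive = the rest.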

Key:
[1] = growth inhibition of DIPG glioma cells, dose response, cell-based, SU-DIPG-XIII, MIPE4.0, CellTiter-Glo, qHTS (AID 1347061; cut-off not given, nearly all actives have AC50 up to about 37 µM;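 note: cells exposed to compound for 48 hours before readout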); conditions: SU-DIPG-XIII viability, CellTiter-Glo ATP luminescence
[2] = SU-DIPG-VI glioma cell viability, MIPE4.0 library, CellTiter-Glo luminescence, qHTS (AID 1347066; cut-off not given, nearly all actives have AC50 up to about 30 µM;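 note: cells exposed to compound for 48 hours before readout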); conditions: CellTiter-Glo ATP luminescence
[3] = viability loss in pontine glioma line – cell-based, SU-DIPG-XXV, MIPE5.0, CellTiter-Glo, qHTS, dose response (AID 1347065; cut-off not given, nearly all actives have AC50 up to about 26 µM;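 note: cells exposed to compound for 48 hours before ATP readout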); conditions: CellTiter-Glo ATP luminescence
[4] = SU-DIPG-XXV glioma cell viability, MIPE5.0 library, qHTS (AID 1347068; cut-off not given, nearly all actives have IC50 up to about 30 µM;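 for IC50: cells exposed to compound for 48 hours before viability readout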)
[5] = growth inhibition of DIPG glioma cells, dose response, cell-based, SU-DIPG-IV, MIPE4.0, CellTiter-Glo, qHTS (AID 1347063; cut-off not given, nearly all actives have AC50 up to about 30 µM;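 note: compound exposure lasted 48 hours before the viability readout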); conditions: SU-DIPG-IV viability, CellTiter-Glo ATP luminescence
[6] = sensitizers of A549 cells to miR-34 induction, primary screen, imaging, A549 dox-inducible miR-34, nuclei and caspase counts (AID 1347080;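 active = compounds whose cell count with miR-34 switched on is under 0.7 times the count with it off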); conditions: A549 miR-34 inducible, Hoechst nuclei count, 48 h
[7] = survival rescue of mitochondrial mutant cells in low glucose, primary screen, MELAS cybrids, Rieske KO mouse fibroblasts, CellTiter-Glo (AID 1508586;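 active = mean z-score across replicates of 1.96 or higher in either the MELAS or the Rieske mutant cell line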;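 note: z relative to plate mean and SD of compound and empty wells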)
[8] = growth inhibition of DIPG glioma cells, dose response, cell-based, JHH-DIPG-1, MIPE4.0, CellTiter-Glo, qHTS (AID 1347062; cut-off not given, nearly all actives have AC50 up to about 27 µM;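 for AC50: cells exposed to compound for two days before readout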); conditions: JHH-DIPG-1 viability, CellTiter-Glo ATP luminescence
[9] = JHH-DIPG-1 glioma cell viability, MIPE5.0 library, CellTiter-Glo luminescence, qHTS (AID 1347067; cut-off not given, nearly all actives have AC50 up to about 26 µM;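 note: cells exposed to compound for 48 hours before readout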); conditions: JHH-DIPG-1 glioma viability, CellTiter-Glo ATP luminescence
[10] = growth inhibition of DIPG glioma cells, dose response, cell-based, SU-DIPG-XIII, MIPE5.0, CellTiter-Glo, qHTS (AID 1347064; cut-off not given, nearly all actives have AC50 up to about 23 µM;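 for AC50: cells exposed to compound for 48 hours before the viability read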); conditions: SU-DIPG-XIII viability, CellTiter-Glo ATP luminescence
[11] = modifiers of HSF1 nuclear foci, imaging, Selleck Cancer Library (AID 1347162; in the data active = plate-normalised HSF1 focus index below about 0.46); conditions: human cells, at 10 µM; SSMD: measured here: HSF1 foci SSMD mean; cell count: measured here: cell number; plate-normalised HSF1 focus index: stronger effect = lower value
[12] = ovarian cancer cell viability with rucaparib, profiling panel, oncology-focused library, rucaparib conditional (AID 1508598); conditions: patient-derived ovarian cancer cells, CellTiter-Glo viability, 144 h, stronger effect = lower value
[13] = stronger effect = lower value, cell number ratio, induced over uninduced
[14] = measured here: relative caspase fold change +Dox/-Dox
[15] = measured here: total cells with miR-34 induction, stronger effect = lower value
[16] = measured here: total cells without miR-34 induction
[17] = MELAS cybrid survival, CellTiter-Glo 48 h, stronger effect = higher value
[18] = Rieske KO mouse fibroblast survival, CellTiter-Glo 72 h

## CC[C@@H]1/C=C(\C)C[C@H](C)C[C@H](OC)[C@H]2O[C@@](O)(C(=O)C(=O)N3CCCC[C@H]3C(=O)O[C@H](/C(C)=C/[C@@H]3CC[C@H](Cl)[C@H](OC)C3)[C@H](C)[C@@H](O)CC1=O)[C@H](C)C[C@@H]2OC
[1]
  outcome: inactive
[2]
  outcome: inactive

## O=C(C1CC1)N1CC[C@@H](Cn2c(-c3ccc(-c4ccc5occc5c4)cc3)nc3cnccc32)C1
[1]
  outcome: inactive
[3]
  AC50: 18.6 µM (active)
[2]
  outcome: inactive
[4]
  outcome: inactive

## CCCCOc1c(C(=O)c2c(F)cc(C)cc2F)cnc2n[nH]cc12
[1]
  outcome: inactive
[5]
  AC50: 4.18 µM (active)
[3]
  AC50: 1.66 µM (active)
[4]
  IC50: 3.72 µM (active)
[6]; [13]
  fold change: 1.03 (inactive)
[6]; [14]
  fold change: 0.597
[6]; [15]
  cell count: 1950
[6]; [16]
  cell count: 1900
[7]; [17]
  z-score: 0.523 (inactive)
[7]; [18]
  z-score: -1.74

## CC(=O)N1CCN(c2ccc(OCc3nn(C)c(C)c3-c3cccc4c(CCCOc5cc(C)c(Cl)c(C)c5)c(C(=O)O)n(Cc5cccnc5)c34)cc2)CC1
[1]
  outcome: inactive
[5]
  AC50: 23.5 µM (active)
[2]
  AC50: 20.9 µM (active)

## Cc1coc2c1C(=O)C(=O)c1c-2ccc2c(C)cccc12
[1]
  outcome: inactive
[8]
  outcome: inactive
[6]; [13]
  fold change: 0.847 (inactive)
[6]; [14]
  fold change: 1.93
[6]; [15]
  cell count: 7470
[6]; [16]
  cell count: 8830
[7]; [17]
  z-score: -0.324 (inactive)
[7]; [18]
  z-score: -1

## Oc1ccc(C2=Cc3ccc(O)cc3OC2)cc1
[8]
  AC50: 8.33 µM (active)
[5]
  AC50: 3.32 µM (active)
[3]
  outcome: inactive

## Nc1nc(OCc2ccccc2)c2[nH]cnc2n1
[8]
  outcome: inactive
[5]
  outcome: inactive
[3]
  outcome: inactive
[2]
  outcome: inactive
[9]
  outcome: inactive
[4]
  outcome: inactive
[6]; [13]
  fold change: 0.895 (inactive)
[6]; [14]
  fold change: 1.25
[6]; [15]
  cell count: 8910
[6]; [16]
  cell count: 9960

## NC1(Cc2ccc(Cl)cc2)CCN(c2ncnc3[nH]ccc23)CC1
[8]
  AC50: 20.9 µM (active)
[5]
  AC50: 11.8 µM (active)
[10]
  AC50: 14.8 µM (active)
[3]
  AC50: 14.8 µM (active)
[6]; [13]
  fold change: 0.99 (inactive)
[6]; [14]
  fold change: 0.525
[6]; [15]
  cell count: 7470
[6]; [16]
  cell count: 7540
[7]; [17]
  z-score: -0.165 (inactive)
[7]; [18]
  z-score: -1.1

## CN(C1CCc2c(c3ccccc3n2CC(=O)O)C1)S(=O)(=O)c1ccc(F)cc1 (configuration not stated)
[1]
  outcome: inactive
[2]
  outcome: inactive
[6]; [13]
  fold change: 1.07 (inactive)
[6]; [14]
  fold change: 0.901
[6]; [15]
  cell count: 6410
[6]; [16]
  cell count: 5990

## COc1ccc(C[C@@H](C)[C@@H](C)Cc2ccc(OC)c(OC)c2)cc1OC
[8]
  AC50: 1.18 µM (active)

## CCOC(=O)N1CCN(/[N+]([O-])=N/Oc2cc(O/N=[N+](\[O-])N3CCN(C(=O)OCC)CC3)c([N+](=O)[O-])cc2[N+](=O)[O-])CC1
[8]
  AC50: 9.35 µM (active)
[5]
  AC50: 23.5 µM (active)

## C=C1[C@H](n2cnc3c(=O)[nH]c(N)nc32)C[C@H](O)[C@H]1CO
[1]
  outcome: inactive
[2]
  outcome: inactive

## NC(CO)(CO)CCc1ccc(Sc2cccc(OCc3ccccc3)c2)cc1Cl
[8]
  AC50: 11.8 µM (active)
[5]
  AC50: 11.8 µM (active)
[10]
  AC50: 8.33 µM (active)
[3]
  AC50: 9.34 µM (active)
[2]
  AC50: 18.7 µM (active)
[9]
  AC50: 9.34 µM (active)

## CCCS(=O)(=O)Nc1ccc(F)c(C(=O)c2c[nH]c3ncc(-c4ccc(Cl)cc4)cc23)c1F
[8]
  outcome: inactive
[5]
  AC50: 14.8 µM (active)
[10]
  outcome: inactive
[2]
  outcome: inactive
[4]
  outcome: inactive
[6]; [13]
  fold change: 0.763 (inactive)
[6]; [14]
  fold change: 1
[6]; [15]
  cell count: 5420
[6]; [16]
  cell count: 7100
[11]
  SSMD: 2.8
  cell count: 6960
  plate-normalised HSF1 focus index: 1.15 (inactive)
[7]; [17]
  z-score: -0.461 (inactive)
[7]; [18]
  z-score: -0.424
[12]; at 0.000305 µM, OCI-C5x cells, with rucaparib 10 µM, 100% = cells with rucaparib alone
  viability: 120% (inactive)
[12]; at 0.000305 µM, OCI-C5x cells, without rucaparib
  viability: 96.8% (active)
[12]; at 0.000305 µM, OCI-P5x cells, with rucaparib 20 µM, 100% = cells with rucaparib alone
  viability: 95.6% (active)
[12]; at 0.000305 µM, OCI-P5x cells, without rucaparib
  viability: 93% (active)
[12]; at 0.00122 µM, OCI-C5x cells, with rucaparib 10 µM, 100% = cells with rucaparib alone
  viability: 112% (inactive)
[12]; at 0.00122 µM, OCI-C5x cells, without rucaparib
  viability: 111% (inactive)
[12]; at 0.00122 µM, OCI-P5x cells, with rucaparib 20 µM, 100% = cells with rucaparib alone
  viability: 99.5% (active)
[12]; at 0.00122 µM, OCI-P5x cells, without rucaparib
  viability: 96.2% (active)
[12]; at 0.00488 µM, OCI-C5x cells, with rucaparib 10 µM, 100% = cells with rucaparib alone
  viability: 123% (inactive)
[12]; at 0.00488 µM, OCI-C5x cells, without rucaparib
  viability: 106% (inactive)
[12]; at 0.00488 µM, OCI-P5x cells, with rucaparib 20 µM, 100% = cells with rucaparib alone
  viability: 103% (inactive)
[12]; at 0.00488 µM, OCI-P5x cells, without rucaparib
  viability: 99% (active)
[12]; at 0.0195 µM, OCI-C5x cells, with rucaparib 10 µM, 100% = cells with rucaparib alone
  viability: 107% (inactive)
[12]; at 0.0195 µM, OCI-C5x cells, without rucaparib
  viability: 107% (inactive)
[12]; at 0.0195 µM, OCI-P5x cells, with rucaparib 20 µM, 100% = cells with rucaparib alone
  viability: 107% (inactive)
[12]; at 0.0195 µM, OCI-P5x cells, without rucaparib
  viability: 102% (inactive)
[12]; at 0.0781 µM, OCI-C5x cells, with rucaparib 10 µM, 100% = cells with rucaparib alone
  viability: 105% (inactive)
[12]; at 0.0781 µM, OCI-C5x cells, without rucaparib
  viability: 107% (inactive)
[12]; at 0.0781 µM, OCI-P5x cells, with rucaparib 20 µM, 100% = cells with rucaparib alone
  viability: 103% (inactive)
[12]; at 0.0781 µM, OCI-P5x cells, without rucaparib
  viability: 104% (inactive)
[12]; at 0.313 µM, OCI-C5x cells, with rucaparib 10 µM, 100% = cells with rucaparib alone
  viability: 106% (inactive)
[12]; at 0.313 µM, OCI-C5x cells, without rucaparib
  viability: 107% (inactive)
[12]; at 0.313 µM, OCI-P5x cells, with rucaparib 20 µM, 100% = cells with rucaparib alone
  viability: 93.7% (active)
[12]; at 0.313 µM, OCI-P5x cells, without rucaparib
  viability: 105% (inactive)
[12]; at 1.25 µM, OCI-C5x cells, with rucaparib 10 µM, 100% = cells with rucaparib alone
  viability: 49.6% (active)
[12]; at 1.25 µM, OCI-C5x cells, without rucaparib
  viability: 35% (active)
[12]; at 1.25 µM, OCI-P5x cells, with rucaparib 20 µM, 100% = cells with rucaparib alone
  viability: 45.5% (active)
[12]; at 1.25 µM, OCI-P5x cells, without rucaparib
  viability: 10.7% (active)
[12]; at 5 µM, OCI-C5x cells, with rucaparib 10 µM, 100% = cells with rucaparib alone
  viability: 97.9% (active)
[12]; at 5 µM, OCI-C5x cells, without rucaparib
  viability: 105% (inactive)
[12]; at 5 µM, OCI-P5x cells, with rucaparib 20 µM, 100% = cells with rucaparib alone
  viability: 49.3% (active)
[12]; at 5 µM, OCI-P5x cells, without rucaparib
  viability: 16.3% (active)

## CO[C@H]1C[C@@H]2CC[C@@H](C)[C@@](O)(O2)C(=O)C(=O)N2CCCC[C@H]2C(=O)O[C@H]([C@@H](C)C[C@@H]2CC[C@@H](O)[C@H](OC)C2)CC(=O)[C@H](C)/C=C(\C)[C@@H](O)[C@@H](OC)C(=O)[C@H](C)C[C@H](C)/C=C/C=C/C=C/1C
[8]
  AC50: 20.9 µM (active)
[5]
  AC50: 20.9 µM (active)
[3]
  AC50: 16.6 µM (active)
[9]
  AC50: 23.5 µM (active)
[6]; [13]
  fold change: 0.999 (inactive)
[6]; [14]
  fold change: 1.23
[6]; [15]
  cell count: 3690
[6]; [16]
  cell count: 3700

## Cc1noc(-c2ccc(CSCCC(=O)O)cc2)c1NC(=O)OC(C)c1ccccc1Cl (configuration not stated)
[8]
  outcome: inactive
[5]
  outcome: inactive
[10]
  outcome: inactive
[3]
  outcome: inactive
[2]
  outcome: inactive
[9]
  outcome: inactive
[4]
  outcome: inactive
[6]; [13]
  fold change: 0.888 (inactive)
[6]; [14]
  fold change: 1.07
[6]; [15]
  cell count: 6620
[6]; [16]
  cell count: 7460
[7]; [17]
  z-score: -0.439 (inactive)
[7]; [18]
  z-score: 0.718

## CCCCCCCc1ccc(CCc2cccc(O)c2C(=O)O)cc1
[8]
  outcome: inactive
[5]
  outcome: inactive
[3]
  outcome: inactive
[9]
  outcome: inactive
[4]
  outcome: inactive
[11]
  SSMD: 0.921
  cell count: 6030
  plate-normalised HSF1 focus index: 1.06 (inactive)
